HSP90 refold inh = blocks HSP90-mediated luciferase refolding in reticulocyte lysate | inhibition, % at 5.6 µM | hit rate 0.91% among 290,000 | Rabbit reticulocyte lysate, luciferase refolding luminescence, 3 h | AID 1789;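 active = inhibition above the screen-wide mean plus 3 SD, computed separately per campaign, cut at about 16% in these data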;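 also: 0% = DMSO wells and 100% = 60 µM geldanamycin wells; inhibitors lower the luminescence because luciferase stays unfolded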
TROY NFkB inh = blocks TROY-dependent signaling in reporter cells. Q293 LMP1-TROYcd NF-kB luciferase reporter, 4 h. hit rate 0.98% among 360,000. inhibition, % at 10 µM;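 active = compounds whose plate-normalised and pattern-corrected inhibition of the luciferase reporter signal at the single screening dose is 50% or more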
LGR2 inh = Drosophila LGR2 receptor signaling inhibition; HEK293 LGR2, CRE-luciferase, bursicon-stimulated, 4 h; inhibition, % at 9.99 µM; hit rate 0.35% among 380,000;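 active = drop in luminescence signal, shown as inhibition above about 50% in the replicate tests, limit read from the data, passing the limit was not always enough; inconclusive = probably only some replicates passing the limit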;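 also: agonist challenge used bursicon conditioned medium at about half maximal strength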
TWEAK-Fn14 inh = inhibitors of TWEAK-Fn14 interaction signaling; TWEAK-stimulated Fn14 reporter cells, luciferase luminescence, 8 h; inhibition, % at 10 µM; hit rate 2% among 360,000; in the data active = inhibition above about 50%
HSP90 inh confirm = HSP90 inhibition, confirmation assay; rabbit reticulocyte lysate, luciferase refolding luminescence, 3 h; hit rate 64% among 2,300; AID 1846; inhibition, % at 5.9 µM; shares compounds with HSP90 refold inh; in the data active = inhibition above about 18%;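 also: 0% = vehicle wells and 100% = reference inhibitor wells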
FLuc counter = counter-screen for HSP90 inhibitors: inhibitors of firefly luciferase | shares compounds with HSP90 refold inh | purified native firefly luciferase, luminescence | inhibition, % at 5.9 µM | hit rate 48% among 2,300;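 active = inhibition above the mean inhibition of all tested sample wells plus 3 SD, cut at about 10% in these data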;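 also: 0% = DMSO with luciferase and 100% = wells lacking luciferase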
Target sequence (P08659 whole entry, looked up): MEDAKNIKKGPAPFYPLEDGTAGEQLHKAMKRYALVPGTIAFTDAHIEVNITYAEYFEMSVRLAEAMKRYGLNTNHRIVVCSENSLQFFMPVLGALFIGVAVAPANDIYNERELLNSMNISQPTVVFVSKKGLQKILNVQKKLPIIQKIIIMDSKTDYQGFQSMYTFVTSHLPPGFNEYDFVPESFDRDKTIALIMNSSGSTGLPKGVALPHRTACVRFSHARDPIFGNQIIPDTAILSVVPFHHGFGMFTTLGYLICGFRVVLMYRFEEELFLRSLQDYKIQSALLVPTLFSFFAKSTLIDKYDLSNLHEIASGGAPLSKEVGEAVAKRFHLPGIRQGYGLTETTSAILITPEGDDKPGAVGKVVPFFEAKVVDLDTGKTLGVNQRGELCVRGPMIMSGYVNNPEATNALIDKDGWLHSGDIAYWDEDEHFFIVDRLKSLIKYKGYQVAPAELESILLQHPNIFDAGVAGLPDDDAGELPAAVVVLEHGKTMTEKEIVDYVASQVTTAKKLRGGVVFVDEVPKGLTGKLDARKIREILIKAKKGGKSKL
Numbers without * were called inactive; ? = inconclusive; nt = not tested or not shown. Shown are actives, neighbours in structure and some others; about 2.2% of the full set was active somewhere.

SMILES | HSP90 refold inh | TROY NFkB inh | LGR2 inh | TWEAK-Fn14 inh | HSP90 inh confirm | FLuc counter
c1ccc2c(c1)CC1(CCCC1)n1nnnc1-2 | 18* | 5 | nt | 8 | 0 | -4
Cc1cc(COc2ccccc2)oc1C(=O)O | 69* | 58* | 20 | 90* | 84* | 50*
O=c1[nH]c(Nc2ccccc2)cc2ccccc12 | 17* | -11 | 20 | 12 | 25* | -1
CC1CCc2nc(NC(=O)C3COc4ccccc4O3)sc2C1 (stereo unspecified) | 57* | 82* | nt | 96* | 72* | 66*
O=C1CCCCC1Sc1nnc(-c2ccc3c(c2)OCO3)o1 (stereo unspecified) | 75* | 87* | nt | 104* | 93* | 79*
CN(C)C(=O)[C@@H]1[C@@H](CO)[C@@H]2Cn3c(ccc(-c4cncnc4)c3=O)[C@@H]2N1Cc1cc(F)ccc1F | nt | nt | -7 | nt | nt | nt
Clc1ccc(-n2ncc3c(N4CCCCCC4)ncnc32)cc1 | 63* | 92* | 96* | 105* | 83* | 86*
C[C@@H]1CCCCO[C@@H](CN(C)C(=O)c2ccncc2)[C@H](C)CN([C@@H](C)CO)C(=O)c2cc(NC(=O)C3CCCCC3)ccc2O1 | nt | nt | 3 | nt | nt | nt
COc1ccc(CNC(=O)C[C@H]2C=C[C@H](NC(=O)c3ccc4c(c3)OCO4)[C@@H](CO)O2)cc1 | nt | nt | -9 | nt | nt | nt
Cc1ccccc1Cn1nnc(-c2cccc(C(=O)O)c2)n1 | 38* | -86 | 32 | 4 | 54* | 66*
COc1cc(C(=O)NNC(=O)c2ccc3ccccc3n2)cc(OC)c1OC | nt | -25 | -15 | -23 | nt | nt
O=C(N/C(=C\c1cccs1)C(=O)N1CCCCCC1)c1ccccc1 | 31* | 1 | -10 | -22 | -1 | -20
O=C(C[C@H]1C[C@H]2c3cc(NC(=O)C4CCOCC4)ccc3O[C@H]2[C@H](CO)O1)NC1CCCC1 | nt | nt | -3 | nt | nt | nt
CNC[C@@H]1Oc2cc(-c3cncnc3)ccc2S(=O)(=O)N([C@H](C)CO)C[C@H]1C | nt | nt | -5 | nt | nt | nt
Cc1cccc(CCN(C(=O)Cc2cccs2)C(C(=O)NC2CCCCC2)c2cccnc2)c1 (stereo unspecified) | 25* | -16 | nt | 11 | 2 | -4
CCCC(=O)Nc1ccc2c(c1)C(=O)N(C)C[C@@H](OC)[C@H](C)CN(Cc1cc(-c3ccccc3)on1)[C@H](C)CO2 | nt | nt | 13 | nt | nt | nt
O=C(O)c1ccc2nc(-c3ccccc3)sc2c1 | 95* | -12 | 63* | 79* | 95* | 79*
CC(=O)OCC1=C[C@@H]2OC(=O)C3=CO[C@@H](O[C@@H]4O[C@H](CO)[C@@H](O)[C@H](O)[C@H]4O)[C@H]1[C@@H]32 | nt | 1 | -4 | 4 | nt | nt
Oc1c(C=Nc2cccnc2)sc2ccccc12 | 23* | -1 | -41 | -10 | 16* | 18*
O=C1CC2(CCOCC2)Oc2ccc3ccccc3c21 | nt | -17 | -7 | 6 | nt | nt
CC(C)c1cn(CC[C@H]2CC[C@H](NC(=O)C3CCOCC3)[C@@H](CO)O2)nn1 | nt | nt | 4 | nt | nt | nt
CNC(=O)/C(C#N)=C/c1c(N2CC(C)OC(C)C2)nc2ccccn2c1=O (stereo unspecified) | -3 | -1 | 3 | 3 | nt | nt
Cc1cc2nc(-c3ccc[nH]c3=O)[nH]c2cc1C | 68* | 26 | 78* | 83* | 80* | 65*
Cc1c(Br)c(C(F)(F)F)nn1CC(=O)N1CCCC1 | -3 | 8 | nt | 7 | nt | nt
CCCC#Cc1ccc2c(c1)O[C@@H](CN(C)Cc1ccncc1)[C@H](C)CN([C@@H](C)CO)S2(=O)=O | nt | nt | 2 | nt | nt | nt
SMILES | HSP90 refold inh | TROY NFkB inh | LGR2 inh | TWEAK-Fn14 inh | HSP90 inh confirm | FLuc counter
Cc1cccc(NC(=O)NCCN2CCCCC2)c1 | 25* | -1 | 2 | 35 | -9 | -12
Cn1cc(CNCc2cnc3ccccn23)c(-c2ccc(Oc3ccccc3)cc2)n1 | 0 | 31 | -18 | 22 | nt | nt
COc1cc(/C(C)=N/Nc2ccc(C(=O)O)cc2)cc(OC)c1OC | 25* | 35 | -17 | 21 | 43* | 34*
COc1cccc(/C=C/c2ccccn2)c1O | 17* | -36 | -62 | 10 | 17* | 9.9*
COc1ccc(/C=N/NC(=O)c2nn(-c3ccccc3)c(=O)c3c(N)scc23)cc1 | 20* | 3 | nt | -9 | 8 | -11
Cc1ccc(S(=O)(=O)Nc2ccc3c(c2)C(=O)N([C@H](C)CO)C[C@@H](C)[C@@H](CN(C)S(=O)(=O)c2c(C)noc2C)OCCCC[C@H](C)O3)cc1 | nt | nt | -8 | nt | nt | nt
COc1ccc(C(=O)NCCn2cc(SCC(N)=O)c3ccccc32)cc1 | 74* | 63* | 3 | 51* | 9 | -9
O=C(NC(=O)c1ccccc1O)c1ccc2c(c1)CCO2 | 19* | 17 | nt | 54* | 24* | -2
Nc1ccc(S(=O)(=O)NC2=NCCCCC2)cc1N | 3 | 8 | 27 | 6 | nt | nt
CC(C)C[C@H](NC(=O)c1[nH]cnc1C(=O)Nc1ccc(CNC(=O)OC(C)(C)C)cc1)C(=O)OCc1ccccc1 | nt | 28 | 9 | 22 | nt | nt
O=C(O)c1cccc(COc2ccc3c(c2)CCC3)c1 | 83* | -89 | 101* | 12 | 95* | 93*
CN1CCN(C(=O)C[C@H]2C[C@H]3c4cc(NC(=O)Nc5ccccc5)ccc4O[C@H]3[C@@H](CO)O2)CC1 | nt | nt | 13 | nt | nt | nt
Cc1cc2ncc(-c3ccc(Cl)cc3)cn2n1 | 1 | -53 | -59 | -6 | nt | nt
Cc1ccccc1OCC(=O)Nc1cccc(C(=O)O)c1 | 97* | 18 | 101* | 59* | 91* | 86*
O=C(O)c1ccc(N/N=C2/CCCc3ccccc32)cc1 | 18* | -41 | -55 | 4 | 2 | -6
N/C(=N\OC(=O)c1ccc(Cl)c([N+](=O)[O-])c1)c1ccccn1 | 6 | -1 | 7 | 2 | nt | nt
O=C(O)c1cccc(-c2nnn(Cc3ccccc3Cl)n2)c1 | 59* | -42 | nt | 0 | 77* | 81*
CC(C)c1ccc2oc(-c3cc(N)ccc3O)nc2c1 | 46* | 69* | nt | 81* | 80* | 79*
COc1ccc(-c2csc(C3=C(O)CN(Cc4ccc(Cl)cc4)C3=N)n2)cc1OC | 3 | 16 | -18 | -10 | nt | nt
O=C(Nc1cccc(C(=O)O)c1)Nc1cccc2ccccc12 | 19* | -42 | -6 | -23 | 32* | 15*
COc1ccc(NC(=O)Nc2ccc3c(c2)C(=O)N([C@@H](C)CO)C[C@@H](C)[C@@H](CN(C)C(=O)NC2CCCCC2)O3)cc1 | nt | nt | -2 | nt | nt | nt
Cc1cccc(NC(=O)c2ccc3c(Cl)c4c(nc3c2)CCCC4)n1 | 17* | 71* | -69 | 63* | 58* | 47*
O=S(=O)(Nc1cccnc1)c1cccc(C(F)(F)F)c1 | 0 | 5 | nt | 3 | nt | nt

High-throughput results as filed in PubChem BioAssay.
